The record followed here is PubChem BioAssay (NCATS).

Records with an inconclusive call do not appear. Calls of active or inactive are those of the source. Unless noted, the call rests on the fitted dose curve; in most records, active means well fitted inhibition curve with a large enough effect; inconclusive means small, poorly fitted or top-dose-only effect; inactive means no such curve, though single readings can be large or run the other way. Non-standard residues stand in square brackets, D forms with d. Residues, ends and D or L forms follow the SMILES beside them. *: point of attachment. Nva = CCC[C@H](N)C(=O)O; Cbz = O=C(OCc1ccccc1)*

Experiment [1] can be described thus: qHTS profiling of the MIPE4 collection as inhibitors of Plasmodium falciparum (DD2) proliferation (AID 743345; call rule not given here). As to conditions: P. falciparum Dd2 in erythrocytes, SYBR Green DNA, 72 h; at 28.5 µM (top of the series) unless noted. The gist of the method:
(§1)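 Erythrocytes infected with P. falciparum (0.3% parasitemia, 2.5% hematocrit) incubated with compounds 72 h at 37 C, 5% CO2. Lysis with saponin/Triton buffer containing SYBR Green I, overnight at room temperature in the dark; DNA fluorescence (485/535 nm) normalised to 0.29 uM artemisinin and DMSO.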
For orientation: qHTS replaces the single test concentration by a dilution series.

A short description of experiment [2]: qHTS profiling of the MIPE4 collection as inhibitors of Plasmodium falciparum (DD2) proliferation (Rep 2) (AID 743346; call rule not given here). As to conditions: P. falciparum Dd2 in erythrocytes, SYBR Green DNA, 72 h; at 28.5 µM (top of the series) unless noted. In a few lines: as §1
Experiment [3] can be described thus: qHTS profiling of the MIPE4 collection as inhibitors of Plasmodium falciparum (HB3) proliferation (AID 743347; call rule not given here;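 further: plate controls were DMSO vehicle wells for no effect and artemisinin wells for full effect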). To be noted: P. falciparum HB3 in erythrocytes, SYBR Green DNA, 72 h; at 28.5 µM (top of the series) unless noted. The gist of the method: as §1
Experiment [4] in a line: High-throughput drug toxicity screening in the BPDCN cell line Gen2.2 (AID 1224824; call rule not given here;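 further: cells exposed to compounds for 48 h before reading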). To be noted: Gen2.2 BPDCN cells; at 45.8 µM (top of the series) unless noted. In a few lines: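 CellTiter-Glo luminescence read after 48 h compound exposure at 37 C defines viability; percent activity set with DMSO as 100% and bortezomib (9.2 uM final) as 0%. 500 exponentially growing cells per well, RPMI plus 10% FBS.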

The nature of experiment [5]: High-throughput drug toxicity screening in the BPDCN cell line Cal-1 (AID 1224825; call rule not given here). To be noted: Cal-1 BPDCN cell viability, qHTS; at 45.8 µM (top of the series) unless noted. The gist of the method:
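Cal-1 cells, 500 per well in phenol-red-free RPMI with 10% FBS, exposed to compounds for 48 hours at 37C, 5% CO2. Viability read by CellTiter-Glo luminescence; percent activity normalized to DMSO (100%) and 9.2 uM bortezomib final (0%).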

The nature of experiment [6]: qHTS assay for measurement of the activity of small molecule inhibitors on Zika virus induced Caspase-3 activity in human iPSC derived neural progenitor cells (hNPCs) (AID 1224857). Further: % of control where 0% means no effect; nearly all actives have a fitted effect of over 65% in size. In a few lines: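 Cells were plated at 350 per well and grown 16 to 20 hours. Compound pretreatment lasted one hour, after which ZIKV (2 FFU/cell) was added for 6 hours. Percent inhibition was normalized between uninfected and infected controls.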

A short description of experiment [7]: qHTS assay for measurement of the activity of small molecule inhibitors on Zika virus induced Caspase-3 activity in human astrocytoma cells (AID 1224859).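 Further: plate controls were ZIKV-infected untreated cells for no effect and uninfected cells for full effect.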 The gist of the method:
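Percent inhibition of virus-induced caspase-3/7 signal is calculated against uninfected and ZIKV-infected control cells. Cells are SNB-19, infected at 2 FFU/cell for 6 h after 1 h compound exposure.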

The nature of experiment [8]: qHTS Screen of the MIPE 4.0 Collection Against Ewings Sarcoma (RDES) (AID 1259252). Further: nearly all actives have a fitted effect of over 35% in size. Further: potency means the concentration at half of the fitted maximal effect. In a few lines:
(§2)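 Viability screen: 48 h incubation at 37C, 95% humidity, 5% CO2 with serially titrated compound, followed by CellTiter-Glo readout.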

Experiment [9] can be described thus: qHTS Screen of the MIPE 4.0 Collection Against Ewings Sarcoma (TC71) (AID 1259253). Further: nearly all actives have a fitted effect of over 40% in size. Further: potency means the concentration at half of the fitted maximal effect. The gist of the method:
as §2

Experiment [10] is described as follows: qHTS Screen of the MIPE 4.0 Collection Against Ewings Sarcoma (EW8) (AID 1259255). Further: nearly all actives have a fitted effect of over 35% in size. Further: potency means the concentration at half of the fitted maximal effect.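 On viability: 100% = DMSO-treated cells and 0% = medium-only wells without cells.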 The gist of the method: as §2

`CCC[C@@H](C=O)NC(=O)[C@H](CC(C)C)NC(=O)[C@H](CC(C)C)NC(=O)OCc1ccccc1` (Cbz-Leu-Leu-[Nva]-aldehyde) displayed a parasite growth remaining, % of DMSO control (lower = more inhibition) in experiment [1] of 6.49%. In addition, the parasite growth, % of control (lower = inhibition) in experiment [2] came out at 7.93%. For the same compound, in experiment [3], the growth, % of control amounted to 3.3%. Also, in experiment [4], the cell viability, % of control (lower = more cytotoxic) was 10.9%. In addition, the viability (% of control) in [5] was found to be 7.12%. Also, the Potency result in experiment [6] and in experiment [7] was “inactive” throughout. Further, the Potency in experiment [8] is 1180 nM (active); in [9], 1320 nM (active); in experiment [10], 743 nM (active).

Compound `COc1cccc2c1C(=O)c1c(O)c3c(c(O)c1C2=O)C[C@@](O)(C(=O)CO)C[C@@H]3O[C@H]1C[C@H](N)[C@@H](O)[C@H](C)O1` registered a parasite growth remaining, % of DMSO control (lower = more inhibition) in experiment [1] of 4.88%. Also, the parasite growth, % of control (lower = inhibition) in [2] was determined as 4.28%. The compound further showed a growth, % of control in experiment [3] of 2.54%. Also, the cell viability, % of control (lower = more cytotoxic) in [4] amounted to 8.09%. Moreover, the viability (% of control) in experiment [5] came out at 4.51%. Further, the Potency result in [6] and in [7] was “inactive” throughout. Moreover, the Potency in experiment [8] is 264 nM (active); in experiment [9], 187 nM (active); in [10], 29.6 nM (active).

In turn, `COc1ccc(C(C)=O)c(O)c1` returned a parasite growth remaining, % of DMSO control (lower = more inhibition) in [1] of 98.8%. Besides, the parasite growth, % of control (lower = inhibition) in [2] is 131%. Besides, in experiment [3], the growth, % of control was 95.8%. Besides, the cell viability, % of control (lower = more cytotoxic) in [4] worked out at 146%. Moreover, in [5], the viability (% of control) worked out at 35.9%. The Potency result in experiment [6], in [7], in experiment [8], in [9] and in experiment [10] was “inactive” throughout.

`O=C(O)c1ccc(Nc2ncc3c(n2)-c2ccc(Cl)cc2C(c2c(F)cccc2F)=NC3)cc1`: the parasite growth remaining, % of DMSO control (lower = more inhibition) in [1] amounted to 82.8%. Also, the parasite growth, % of control (lower = inhibition) in experiment [2] stood at 44%. The compound further gave a growth, % of control in experiment [3] of 52.9%. The cell viability, % of control (lower = more cytotoxic) in experiment [4] came out at 41.7%. For the same compound, the viability (% of control) in experiment [5] worked out at 18.2%. Further, the Potency result in [6] and in experiment [7] was “inactive” each time. Also, the Potency in experiment [8] is 1050 nM (active); in experiment [9], 833 nM (active); in experiment [10], 296 nM (active).

In experiment [1], `Oc1ccc(-c2ccc(-c3cc(Nc4cccc(CNC5CC5)c4)n[nH]3)cc2)c(O)c1` came in with a parasite growth remaining, % of DMSO control (lower = more inhibition) of 13.4%. The parasite growth, % of control (lower = inhibition) in experiment [2] stood at 20%. The compound further showed a growth, % of control in experiment [3] of 3.25%. In [4], the cell viability, % of control (lower = more cytotoxic) was 2.13%. Further, the viability (% of control) in experiment [5] amounted to 3.58%. Moreover, the Potency result in [6] and in experiment [7] was “inactive” each time. Also, the Potency in [8] was 1480 nM (active); in experiment [9], 1870 nM (active); in experiment [10], 1870 nM (active).

For `CS(=O)(=O)N1CCc2c(-c3cnc(N)nc3)nc(N3CCOCC3)nc21`, the parasite growth remaining, % of DMSO control (lower = more inhibition) in experiment [1] came to 9.76%. Further, the parasite growth, % of control (lower = inhibition) in experiment [2] was 6.07%. Further, the growth, % of control in experiment [3] was 2.07%. In addition, the cell viability, % of control (lower = more cytotoxic) in experiment [4] amounted to 10.4%. The viability (% of control) in experiment [5] amounted to 33.9%. In addition, the Potency entry in experiment [6] and in [7] was “inactive” each time. The Potency in [8] is 105 nM (active); in experiment [9] it was 590 nM (active); in experiment [10], 1320 nM (active).

Compound `Nc1nc(=O)n([C@H]2C[C@H](O)[C@@H](CO)O2)cc1F` showed a parasite growth remaining, % of DMSO control (lower = more inhibition) in experiment [1] of 95.7%. For the same compound, in experiment [2], the parasite growth, % of control (lower = inhibition) stood at 85.7%. In addition, in experiment [3], the growth, % of control was 107%. Further, in experiment [4], the cell viability, % of control (lower = more cytotoxic) was 190%. The viability (% of control) in experiment [5] stood at 35.3%. Also, the Potency entry in experiment [6] and in experiment [7] was “inactive” each time. The results for the Potency in experiment [8], in [9] and in [10] were 46.9 nM (active), 93.5 nM (active) and 66.2 nM (active), respectively.

In the case of `CC(C=CC1=C(C)CCCC1(C)C)=CC=CC(C)=CC(=O)Nc1ccc(O)cc1`, the parasite growth remaining, % of DMSO control (lower = more inhibition) in [1] was 6.69% [at 57.5 µM]. For the same compound, the parasite growth, % of control (lower = inhibition) in [2] came to 18.5% [at 57.5 µM]. Moreover, the growth, % of control in experiment [3] was 7.5% [at 57.5 µM]. Also, the cell viability, % of control (lower = more cytotoxic) in experiment [4] came out at 5.64% [at 92.2 µM]. Also, in [5], the viability (% of control) was determined as 4.87% [at 92.2 µM]. Besides, the Potency entry in experiment [6] and in [7] was “inactive” in each case. For the same compound, the Potency was 2410 nM (active) in [8], 5400 nM (active) in [9] and 4290 nM (active) in [10].

Regarding `CCN(CC)CCCCNc1ncc2c(n1)N(C)C(=O)N(c1c(Cl)c(OC)cc(OC)c1Cl)C2`, in [1], the parasite growth remaining, % of DMSO control (lower = more inhibition) came to 17.7%. For the same compound, in experiment [2], the parasite growth, % of control (lower = inhibition) amounted to 23.7%. Further, in [3], the growth, % of control is 11.3%. The cell viability, % of control (lower = more cytotoxic) in [4] is 138%. The viability (% of control) in [5] came out at 50.4%. The Potency result in experiment [6] and in [7] was “inactive” each time. The Potency is 20900 nM (active) in [8], 20900 nM (active) in experiment [9] and 18700 nM (active) in experiment [10].

On to `CCNC(=O)Nc1ccc(-c2nc3c(c(N4CCOC[C@H]4C)n2)CCN(C2COC2)C3)cc1`, for which, in [1], the parasite growth remaining, % of DMSO control (lower = more inhibition) stood at 87.1%. Further, the parasite growth, % of control (lower = inhibition) in [2] worked out at 49%. In addition, in experiment [3], the growth, % of control is 71.6%. Moreover, the cell viability, % of control (lower = more cytotoxic) in [4] turned out to be 5.52%. The viability (% of control) in [5] was found to be 19.9%. For the same compound, the Potency result in experiment [6] and in [7] was “inactive” in each case. Also, the values for the Potency in [8], in experiment [9] and in experiment [10] were 1050 nM (active), 935 nM (active) and 1050 nM (active), respectively.

With `Nc1ncn([C@@H]2O[C@H](CO)[C@@H](O)[C@@H]2O)c(=O)n1`, in experiment [1], the parasite growth remaining, % of DMSO control (lower = more inhibition) stood at 95.9%. Besides, the parasite growth, % of control (lower = inhibition) in experiment [2] came out at 92.3%. This compound also had a growth, % of control in [3] of 95%. In addition, the cell viability, % of control (lower = more cytotoxic) in experiment [4] worked out at 15.6%. Moreover, the viability (% of control) in experiment [5] was determined as 5.42%. In addition, the Potency result in experiment [6] and in [7] was “inactive” throughout. For the same compound, the Potency is 6620 nM (active) in experiment [8], 4180 nM (active) in [9] and 7430 nM (active) in experiment [10].

Take `Cc1cc(O)c2c(c1)C(=O)c1cccc(O)c1C2=O`: the parasite growth remaining, % of DMSO control (lower = more inhibition) in experiment [1] was 85.9%. For the same compound, in experiment [2], the parasite growth, % of control (lower = inhibition) is 121%. In [3], the growth, % of control turned out to be 110%. The cell viability, % of control (lower = more cytotoxic) in experiment [4] turned out to be 99.4%. For the same compound, in [5], the viability (% of control) came to 94.6%. Further, the Potency entry in [6], in experiment [7], in experiment [8], in [9] and in experiment [10] was “inactive” in each case.

`NC(=O)c1ncn([C@@H]2O[C@H](CO)[C@@H](O)[C@@H]2O)c1O` came in with a parasite growth remaining, % of DMSO control (lower = more inhibition) in [1] of 33.1%. In addition, in [2], the parasite growth, % of control (lower = inhibition) amounted to 102%. In addition, the growth, % of control in experiment [3] amounted to 71.4%. In addition, the cell viability, % of control (lower = more cytotoxic) in experiment [4] was 113%. Moreover, the viability (% of control) in [5] turned out to be 102%. In addition, the Potency result in [6], in experiment [7], in experiment [8], in [9] and in [10] was “inactive” throughout.
